Several values for one entry are separate records, joined by “and”; a condition that tells them apart may be missing. Identical values can stand only once. Results filed as inconclusive are left out. Where a call stands in place of a potency, no number is given. Activity calls are given as the source filed them. The call rests on the fitted dose curve. Peptide text beside a SMILES is read from it.

These results are taken from PubChem BioAssay (Tox21).

This experiment in a line: Nuclear factor erythroid 2-related factor 2/antioxidant responsive element (Nrf2/ARE) small molecule agonists: luciferase reporter gene qHTS assay in human keratinocytes (AID 1919969). Further: nearly all actives have a fitted effect of over 35% in size.
Potency means the concentration at half of the fitted maximal effect.

On to `CC(C)(C)[C@@H](O)[C@@H](Cc1ccc(Cl)cc1)n1cncn1`, for which the Potency result was “inactive”.
To `CNC[C@H](O)c1ccc(O)c(O)c1` belongs “inactive”; to `CC(C)NCC(O)c1ccc(O)c(O)c1` (stereo unspecified), “inactive”; to `CCCc1cc(=O)[nH]c(=S)[nH]1`, “inactive”.
The same measure for `CCC(C)(C)C(=O)O[C@H]1C[C@@H](C)C=C2C=C[C@H](C)[C@H](CC[C@@H]3C[C@@H](O)CC(=O)O3)[C@H]21`: “inactive”; for `COC(=O)c1ccc(C=O)cc1`: “inactive”; for `Cc1cc(C)nc(NS(=O)(=O)c2ccc(N)cc2)n1`: “inactive”.
To `CC(C)=CCO` belongs “inactive”.
For the compound `C#C[C@]1(O)CC[C@H]2[C@@H]3CCc4cc(OC)ccc4[C@H]3CC[C@@]21C`, the Potency is 54.5 µM (active) and 26.6 µM (active).
The same measure for `CC(=O)CCc1ccccc1`: “inactive”; for `O=C(c1ccc(O)cc1)c1ccc(O)cc1O`: “inactive”; for `Nc1ccc2c(c1)C(=O)c1ccccc1C2=O`: 756 nM (active) and 243 nM (active).
As for `CC(C)=CCC/C(C)=C\CO`, the Potency result was “inactive”.
To `CCCCCCCCCCCC[N+](C)(C)Cc1ccccc1` belongs “inactive”; to `O=C(O)CC(O)C(=O)O` (stereo unspecified), “inactive”.
To `Clc1ccccn1` belongs “inactive”.
The same measure for `O=C(O)c1cn(-c2ccc(F)cc2)c2cc(N3CCNCC3)c(F)cc2c1=O`: “inactive”; for `O=S(=O)(O)c1ccc(O)cc1`: “inactive”; for `CCCNC(=O)NS(=O)(=O)c1ccc(Cl)cc1`: “inactive”.
Regarding `CCCCCCOC(C)=O`, the Potency result is “inactive”.
To `CCCN(CCC)S(=O)(=O)c1ccc(C(=O)O)cc1` belongs “inactive”; to `CCCCOCCO`, “inactive”; to `OCCCc1ccccc1`, “inactive”.
The same measure for `NC(N)=NC(N)=NCCc1ccccc1`: “inactive”; for `C#CC1(O)CC[C@H]2[C@@H]3CCC4=CCCC[C@@H]4[C@H]3CC[C@@]21C` (stereo partly specified): “inactive”.
To `C=CCOC(=O)C(=C)C` belongs “inactive”; to `COc1cc(NC(=O)CC(C)=O)c(OC)cc1Cl`, “inactive”; to `COc1c(Cl)c(Cl)c(Cl)c(Cl)c1Cl`, “inactive”.
For `C[C@](N)(Cc1ccc(O)c(O)c1)C(=O)O`, the Potency entry was “inactive”.
To `O=C1CCCC1` belongs “inactive”.
The same measure for `CC(O)C(=O)O` (stereo unspecified): “inactive”; for `CCO[Si](CCCNC(N)=O)(OCC)OCC`: “inactive”; for `CN(C)CCN(Cc1cccs1)c1ccccn1`: “inactive”.
The same measure for `OC[C@@H](O)[C@H](O)[C@H](O)[C@@H](O)CO`: “inactive”.
Turning to `CC1=C(/C=C/C(C)=C/C=C/C(C)=C/CO)C(C)(C)CCC1`, the Potency is 69.4 µM (active) and 72.3 µM (active).
To `COC(=O)[C@H](Cc1ccccc1)NC(=O)[C@@H](N)CC(=O)O` (H-Asp-Phe-OMe) belongs “inactive”.
